Results as given in PubChem BioAssay AID1645851 (National Center for Advancing Translational Sciences (NCATS), 2021).
In all, about 140,000 compounds went through this assay and about 1,200 (0.86%) were called active. No stated cut-off is given here; in the data, active means activity change below about -25%; inactive means the rest. What follows is part of a selection rich in actives, with near analogues and random picks from the rest.

Target: Inositol hexakisphosphate kinase 1 (Homo sapiens) (UniProt Q92551)
Sequence (Q92551 whole entry, looked up): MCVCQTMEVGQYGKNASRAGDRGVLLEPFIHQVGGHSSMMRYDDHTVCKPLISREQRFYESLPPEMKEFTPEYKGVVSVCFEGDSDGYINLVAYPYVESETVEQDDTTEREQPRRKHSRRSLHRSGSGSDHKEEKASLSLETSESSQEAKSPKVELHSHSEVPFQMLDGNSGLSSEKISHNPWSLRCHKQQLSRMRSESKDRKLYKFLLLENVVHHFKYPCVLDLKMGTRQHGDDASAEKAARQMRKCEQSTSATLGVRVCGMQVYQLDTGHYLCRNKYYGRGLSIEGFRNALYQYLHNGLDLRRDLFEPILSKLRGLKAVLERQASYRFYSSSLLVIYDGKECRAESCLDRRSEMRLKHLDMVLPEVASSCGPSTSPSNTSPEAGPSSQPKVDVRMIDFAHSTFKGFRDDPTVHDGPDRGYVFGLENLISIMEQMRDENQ
Assay: Primary qHTS assay for small molecule inhibitors of Inositol hexaphosphate kinase 1 (IP6K1); further: series mostly up to about 58 µM
Details: ADP-Glo luminescence, 2 h, stronger effect = lower value
Source text: Assay Provider: Huijun Wei, M.S., Ph.D. School of Medicine, Johns Hopkins University, Baltimore, MD Inositol hexakisphosphate kinases (IP6Ks) catalyze pyrophosphorylation of inositol hexakisphosphate (IP6) into inositol 5-diphospho-1,2,3,4,6-pentakisphosphate (IP7), which is involved in numerous areas of cell physiology including glucose homeostasis, blood coagulation and neurological development. Inhibition of IP6Ks may be effective for the treatment of Type II diabetes, thrombosis, and psychiatric disorders. We performed a quantitative high throughput screen (qHTS) of 158,410 compounds for IP6K1 inhibitors using ankinase activity ADP-Glo Max assay. […] Medicinal chemistry SAR efforts in three chemical series identified potent IP6K1 inhibitors, which were further validated in an orthogonal LC-MS IP7 analysis.
PROTOCOL TABLE SEQUENCE No. (e.g., 1, 2, 3, etc.); […] (e.g., Cells, Incubation, Reagent, etc.); VALUE and DESCRIPTION. 1. Reagent, 3 uL of 1.3 mM ATP and 130 uM IP6 mixture in assay buffer was dispensed to a white, 1536-well assay plate. 2. Compound, 23 nL of compounds of the top two doses (57.5 uM and 19.1 uM final concentration) of the libraries were dispensed into the mixture using the Kalypsis pintool. 3. Reagent, 1 uL of 2.4 uM IP6K1 was dispensed to the assay plates. 4. Incubation, 2 hr incubation at room temperature. 5. Reagent, 2 uL of ADP-Glo reagent was added to the wells. 6. Incubation, 1 hr incubation at room temperature. 7. Reagent, 4 uL or ADP-Glo substate was added to the wells. 8. Incubation, 45 min incubation at room temperature. 9. Detection, luminescence signal was detected using the ViewLux microplate imager (PerkinElmer).
On the % scale 0 is the no-effect control and ±100 the full control effect.

| Compound | activity change |
| --- | --- |
| C/C=C(\C)C(O)C(C)/C=C(C)/C=C/C/C(C)=C/Cc1nc(OC)c(OC)c(O[C@@H]2O[C@@H](C)[C@H](O)[C@@H](O)[C@H]2O)c1C (stereo not given in full) | -8.45% (inactive) |
| NC(=O)[C@@H](CC1CC1)[C@@H](CCC(F)(F)F)C(=O)N[C@H]1N=C(c2ccccc2)c2cccc(F)c2NC1=O | 10.6% (inactive) |
| Oc1ccc2c3c1O[C@H]1c4[nH]c5c(N=C=S)cccc5c4C[C@@]4(O)[C@@H](C2)N(CC2CC2)CC[C@]314 | -97.1% (active) |
| CO[C@]12CC[C@@]3(C[C@@H]1[C@](C)(O)C(C)(C)C)[C@@H]1Cc4ccc(O)c5c4[C@@]3(CCN1CC1CC1)[C@H]2O5 | 0.147% (inactive) |
| C[C@@H]1C[C@@H](O)[C@]2(O)O[C@@H]3C[C@@]4(C=O)C(CC[C@@H]5C4CC[C@]4(C)[C@@H](C6=CC(=O)OC6)CC[C@]54O)C[C@H]3O[C@@H]2O1 (stereo not given in full) | 17.6% (inactive) |
